The source of these data is PubChem BioAssay (NCATS).

The source made the active and inactive calls. Where a call stands in place of a potency, no number is given. Calls follow the shape of the dose curve; as a rule, active = well fitted inhibition curve with a large enough effect; inconclusive = small, poorly fitted or top-dose-only effect; inactive = flat fitted curve, though single readings scatter.
Potency is read from the fitted curve at half-maximal effect.

This experiment deals with Phosphoglycerate kinase, glycosomal (Trypanosoma brucei brucei) (UniProt P07378). Description: qHTS Validation Assay to Find Inhibitors of Phosphoglycerate Kinase (AID 504547). As to conditions: enzymatic PGK inhibition, coupled luminescence read-out; series mostly up to 57.5 µM. The text has this: NIH Molecular Libraries Probe Production Network [MLPCN]
Chain of Phosphoglycerate kinase, glycosomal (Trypanosoma brucei brucei) (P07378 whole entry, looked up): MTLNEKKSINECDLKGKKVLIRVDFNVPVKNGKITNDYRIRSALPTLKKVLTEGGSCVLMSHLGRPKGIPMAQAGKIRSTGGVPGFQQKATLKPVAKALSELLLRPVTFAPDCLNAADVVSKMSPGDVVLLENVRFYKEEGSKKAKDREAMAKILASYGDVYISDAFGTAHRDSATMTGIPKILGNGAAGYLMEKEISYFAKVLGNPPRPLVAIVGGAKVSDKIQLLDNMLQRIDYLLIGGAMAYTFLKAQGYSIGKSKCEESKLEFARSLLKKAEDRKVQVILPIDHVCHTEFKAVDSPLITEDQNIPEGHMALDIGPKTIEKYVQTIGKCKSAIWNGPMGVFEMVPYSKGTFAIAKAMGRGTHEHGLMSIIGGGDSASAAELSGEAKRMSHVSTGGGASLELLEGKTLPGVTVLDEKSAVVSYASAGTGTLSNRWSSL
NIH Chemical Genomics Center [NCGC]
PI Name: Malcolm Walkinshaw, University of Edinburgh
Several species of the Trypanosomatidae family of parasitic protozoans cause a spectrum of diseases
throughout the tropical and subtropical world. Sleeping sickness, caused by two subspecies of Trypanosoma brucei, is endemic to areas of sub-Saharan Africa, while Chagas disease, a manifestation of Trypanosoma cruzi infection, is prevalent throughout Central and South America. In addition, many species of Leishmania are responsible for a range of cutaneous and visceral diseases, causing ulcers, destructive lesions and kalaazar, a lethal infection of the viscera. Collectively, these organisms infect 30 million people worldwide (~500 million live in endemic areas), and account for ~130,000 deaths annually. Given their debilitating and prevalent nature, trypanosomatid parasites impose a heavy medical, economic and social burden on entire populations, primarily in the developing world. The problem is further exacerbated by the fact that existing treatments have progressed little in the past 50 years, and current drugs show high toxicity and poor efficacy.
Blood-stream stages of T. brucei are entirely dependent on glycolysis as a source of ATP, and the tricarboxylic acid cycle and oxidative phosphorylation are both repressed. Glycolysis in axenically cultured T. cruzi, representing the intracellular pathogenic stage, is also essential for these parasites. […] Previous studies have shown that the glycolytic enzyme, phosphoglycerate kinase (PGK), is a viable target for drugs to kill these parasites.
NCGC Assay Protocol Summary:
Briefly, 3ul of substrate/PGK buffer (columns 1,2,5-48) are dispensed into Greiner white solid bottom 1536-well assay plates; columns 3-4 receive only TEA buffer as 0x PGK controls. Compounds are then transferred via Kalypsys pin tool equipped with 1536-pin array (10nl slotted pins, V&P Scientific, San Diego, CA). Following addition of compound, 1ul of GAPDH (100nM final concentration, all columns) is added to initiate the reaction (this upstream coupling enzyme is necessary for in-well production of PGK substrate, 1,3-bisphosphoglycerate (1,3-BPG), which is unstable and not commercially available). The plates are then incubated at room temperature for 60 minutes. Kinase-Glo Plus reagent is added (2ul) and plates incubated for 10 minutes, before being transferred to a ViewLux high-throughput CCD imager (PerkinElmer) wherein single end-point measurements of luminescence are acquired using a clear filter. All reagents are diluted in an assay buffer consisting of 100mM TEA (pH 7.6), 5mM MgCl2 and 0.01% Tween-20.
A general note: In qHTS, concentration-response curves come from the screen itself.
Consider `Oc1ccc2c3c1O[C@H]1c4[nH]c5ccccc5c4C[C@@]4(O)C(C2)N(CC2CC2)CCC314` (stereo not given in full), for which the Potency entry was “inactive”.
Turning to `NC(=O)COc1c(F)cc(SCCNS(=O)(=O)c2ccccc2)cc1F`, the Potency result is “inactive”.
With `O=c1c2ccccc2[se]n1-c1ccccc1`, the Potency entry is “inactive”.
As for `CC(N)[C@H](O)c1ccc(O)c(O)c1` (stereo not given in full), the Potency was 7.57 µM (active).
For the molecule `CCS(=O)(=O)Nc1cccc(C(=C2CCCCC2)c2cnc[nH]2)c1`, the Potency result was “inactive”.
To `O=S1(=O)N(CCN2CC=C(c3c[nH]c4cc(F)ccc34)CC2)c2cccc3c2N1CCC3` belongs “inactive”; to `C[N+]1(C)CCc2cc3c(cc2[C@H]1[C@@H]1OC(=O)c2c1ccc1c2OCO1)OCO3`, “inactive”.
Turning to `Ic1ccccc1CNC1C2CCN(CC2)C1C(c1ccccc1)c1ccccc1` (stereo not given), the Potency result was “inactive”.
Regarding `C[N+]1(C)C2CCC1CC(OC(=O)c1c[nH]c3ccccc13)C2` (stereo not given), the Potency result was “inactive”.
For the molecule `CCCN(CCC)C1CCc2cccc(O)c2C1` (stereo not given), the Potency result was “inactive”.
Turning to `C[N+]1(C)CCOC(O)(c2ccc(-c3ccc(C4(O)C[N+](C)(C)CCO4)cc3)cc2)C1` (stereo not given), the Potency entry is “inactive”.
For the molecule `CCCN1CC[C@@H]2c3cc(O)ccc3CC[C@@H]21`, the Potency result is “inactive”.
As to `COc1ccc2c(c1)C13CCCCC1C(C2)N(C)CC3` (stereo not given), the Potency result is “inactive”.
To `N#CCCN` belongs “inactive”; to `Cc1cc([C@@H]2CCCN2C)on1`, “inactive”.
Consider `CNc1ccc2oc(C[C@H]3O[C@@]4(CC[C@H]3C)O[C@H]([C@H](C)C(=O)c3ccc[nH]3)[C@H](C)C[C@H]4C)nc2c1C(=O)O`, for which the Potency result was “inactive”.
Regarding `CC(=O)NBr`, the Potency result is “inactive”.
Take `Oc1ccc2c3c1O[C@H]1c4oc5ccccc5c4C[C@@]4(O)C(C2)N(CC2CC2)CCC314` (stereo not given in full): the Potency entry was “inactive”.
To `NCCc1c[nH]c2ccc(C(N)=O)cc12` belongs “inactive”; to `C[C@H](N)Cc1cccc(C(F)(F)F)c1`, “inactive”.
`NC(N)=Nc1ccc2[nH]c3c(c2c1)C[C@@]1(O)[C@H]2Cc4ccc(O)c5c4[C@@]1(CCN2CC1CC1)[C@H]3O5`: the Potency result is “inactive”.
With `NCCc1ccc(S(=O)(=O)F)cc1`, the Potency entry is “inactive”.
`C=CCN1CC[C@]23c4c5ccc(O)c4O[C@H]2/C(=N/NC(=O)c2ccccc2)CC[C@@]3(O)[C@H]1C5`: the Potency entry was “inactive”.
For `O=C(O)c1cc[c]([Hg][Cl])cc1`, the Potency entry was “inactive”.
On to `O=[N+]([O-])c1ccc2nc(N3CCNCC3)ccc2c1`, for which the Potency entry is “inactive”.
In the case of `COc1ccc(CNC(=O)/C=C/c2ccc3[nH]cc(CCN(C)C)c3c2)cc1`, the Potency result is “inactive”.
For `c1ccc2c(N3CCNCC3)cccc2c1`, the Potency entry was “inactive”.
To `CN(C(=O)Cc1ccc(Cl)c(Cl)c1)C(CN1CCCC1)c1cccc(OCC(=O)O)c1` (stereo not given) belongs “inactive”; to `C[N+](C)(C)CC#CCN1CCCC1=O`, “inactive”; to `COc1cc(CC(C)N)c(OC)cc1I` (stereo not given), “inactive”.
For `NC(Cc1cc(O)c(O)cc1O)C(=O)O` (stereo not given), the Potency is 0.338 µM (active).
With `N=C(N)c1ccc(CS(=O)(=O)F)cc1`, the Potency result is “inactive”.
`COc1ccc2[nH]c3c(c2c1)CCNC3`: the Potency result was “inactive”.
Turning to `NNC(N)=O`, the Potency result was “inactive”.
Consider `NC(CCCCCP(=O)(O)O)C(=O)O` (stereo not given), for which the Potency result was “inactive”.
For `C=CCN1CCC23c4c5ccc(O)c4O[C@H]2C(=O)CC[C@@]3(O)C1C5` (stereo not given in full), the Potency entry was “inactive”.
For the molecule `Clc1ccc(N2CC3CCC(C2)N3)nn1`, the Potency entry was “inactive”.
Turning to `CO[C@H]1CC=C2CCN3CCC4=C(CC(=O)OC4)[C@]23C1`, the Potency entry was “inactive”.
The value for `OC1CCCCC1N1CCC(c2ccccc2)CC1` (stereo not given) was “inactive”.
The value for `CN1CCC(c2c[nH]c3ccc(O)cc23)CC1` was “inactive”.
